Holding throughout (assay): NCI-60 one-dose screen, 48 h (100 = growth as untreated, 0 = no growth, -100 = all killed)
Common to all, as to conditions: 10 µM unless noted

For test [1], the system named is K-562 leukemia.
Test [2] relates to MALME-3M melanoma.
The test system of test [3] is MDA-MB-231 breast.
The subject of test [4] is RXF 393 renal.
For test [5], the system named is SF-268 CNS.
Test [6] concerns SF-295 CNS.
For test [7], the system named is SF-539 CNS.
Test [8] concerns UACC-257 melanoma.
Test [9] deals with M14 melanoma.
The test system of test [10] is HCT-15 colon.
Test [11] relates to SNB-75 CNS.
In test [12] the test system is SNB-19 CNS.
Test [13] relates to U251 CNS.
Test [14] relates to PC-3 prostate.
In test [15] the test system is SK-MEL-5 melanoma.
The test system of test [16] is UACC-62 melanoma.
Test [17] deals with LOX IMVI melanoma.
Test [18] deals with SK-MEL-28 melanoma.
In test [19] the test system is SK-MEL-2 melanoma.
For test [20], the system named is HT29 colon.

About 83,000 compounds went through this panel and 20% of them were active in at least one assay; those are over-represented in the sample as a whole.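 Cells were grown in 96-well plates and exposed to the test compound at a single concentration for 48 hours; results are reported as percent growth, with values below 10 considered active.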 Unmarked numbers belong to inactive results. The source made the active and inactive calls.

As to `CCOC(=O)c1c(NC(=O)C2CCCCC2C(=O)O)sc2c1CCCC2` (stereo unspecified), the growth in [1] is 102%; in test [2], 109%; in [3], 105%; in [4], 114%; in [5], 105%; in test [6] it was 96.3%. The growth in [7] was 102%; in test [8], 92.1%; in test [9] it was 106%; in test [10], 106%; in test [11] it was 97.3%; in test [12], 99.8%. In addition, the growth in test [13] was 99.1%; in test [14], 101%; in test [15], 95.1%; in test [16] it was 103%; in test [17], 90%; in test [18] it was 110%. Further, in [19], the growth is 107%.
For `O=C1NCN(c2ccccc2)C12CCN(CCCC(c1ccc(F)cc1)c1ccc(F)cc1)CC2`, the growth in [1] is 6.41% (active); in [2], 39.9%; in test [3], 78%; in [4] it was 39.9%; in [5], 71.4%; in [6] it was 17.1%. The growth in test [7] was 50.9%; in [8] it was -15.8% (active); in [9] it was 9.99% (active); in test [10], 49.6%; in test [11], 72%; in test [12], 78.2%. Besides, the growth in [13] is 55.2%; in [14] it was 96.3%; in [15] it was 41.4%; in test [16], 78.2%; in [17], 61.9%; in [18] it was 56.8%. For the same compound, the growth in test [19] is 81%.
As to `c1ccc(N2CCN(c3nncc4ccccc34)CC2)nc1`, the growth in test [1] was 106%; in test [2], 109%; in test [3] it was 108%; in test [4], 108%; in test [5], 103%; in test [6], 107%. Besides, the growth is 113% in test [7]; 99% in test [8]; 102% in [9]; 108% in test [10]; 98.2% in test [20]; 96.9% in [13]. The growth in test [14] was 101%; in [15], 97.5%; in test [16], 99.6%; in test [17] it was 97.5%; in [18] it was 108%; in test [19], 103%.
In the case of `O=C(CCc1nnc(Cn2ccnc2)o1)c1nc2ccccc2[nH]1`, the growth was 101% in test [1]; 77.8% in [2]; 89.7% in [3]; 124% in test [4]; 111% in [5]; 111% in test [6]. Besides, the growth in test [7] was 100%; in [8], 114%; in test [9] it was 105%; in test [10] it was 100%; in test [11] it was 97.9%; in [12] it was 108%. Besides, the growth in test [13] was 110%; in test [15] it was 104%; in test [16], 91%; in test [17] it was 90.4%; in [18], 116%.
With `O=c1c(O)cccn1CCCNCCCN(CCCn1cccc(O)c1=O)CCCn1cccc(O)c1=O`, the growth in [1] is 117%; in test [2], 108%; in [3], 96%; in test [4] it was 121%; in test [5], 94%; in test [6], 102%. In addition, the growth in test [7] was 108%; in test [8], 121%; in test [9], 103%; in test [10], 99.2%; in test [20], 111%; in test [12], 99.8%. The growth in [13] is 93.8%; in [15] it was 105%; in [16], 100%; in test [17], 83.8%; in [18], 116%; in test [19], 122%.
As to `CN1C(=O)/C(=C/c2nc(-c3cccc(F)c3)n3ccccc23)c2ccccc21`, the growth is 79.7% in test [1]; 57.6% in [2]; 61.3% in [3]; 66.2% in [4]; 92% in [5]; 87.4% in [6]. Also, the growth in test [7] is 71.4%; in test [8], 79.1%; in test [9], 73.1%; in test [10], 93%; in test [20], 89%; in [12] it was 76.8%. The growth in test [13] is 56.7%; in [14], 81.6%; in test [15], 64%; in test [16] it was 71.3%; in test [17], 48.8%; in test [18], 89.1%. Also, the growth in test [19] is 68.2%.
With `COc1ccc(C2=NN(C(=O)c3cc(OC)c(OC)c(OC)c3)C(c3ccc(C#N)cc3)C2)cc1OC` (stereo unspecified), the growth in test [1] is 20.6%; in test [2], 39.5%; in test [3], 18.2%; in [4] it was -17.2% (active); in [5], 49.3%; in [6], -3.96% (active). The growth was -13.3% (active) in [7]; 69.2% in test [8]; -6.86% (active) in [9]; 26.7% in [10]; -8.4% (active) in test [20]; 21.5% in test [13]. Further, the growth in [14] is 31.4%; in test [15], 17.7%; in [16] it was 43.6%; in test [17] it was 33.6%; in test [18] it was 65.3%; in test [19], 35.6%.
With `O=c1cc(-c2cccnc2)oc2c1ccc1ccccc12`, the growth in test [1] was 53.9%; in test [2] it was 156%; in test [3], 70.7%; in test [4], 68%; in test [5], 54.8%; in [6], 70.1%. Further, the growth in test [7] was 54.6%; in test [8], 82.9%; in test [9] it was 103%; in test [10] it was 72.7%; in test [20], 59%; in [12] it was 64.7%. Further, the growth is 48.8% in [13]; 63.3% in test [15]; 70.3% in [16]; 75.5% in [17]; 69.3% in [18]; 110% in test [19].
Take `CCC1=C(c2ccc(OC)cc2)C(C)(C)Oc2c1ccc(O)c2CN1CCCC1`: the growth was -24.9% (active) in [1]; -9.28% (active) in test [2]; 24.2% in [3]; 14.9% in test [4]; 54.3% in [5]; -44% (active) in test [6]. Moreover, the growth in test [7] is 69.3%; in [8], -16.1% (active); in test [9], -75.8% (active); in test [10] it was 8.13% (active); in test [20] it was 50.4%; in [13] it was -25.4% (active). Besides, the growth is 47.1% in [14]; -97.6% (active) in test [15]; 10.5% in test [16]; -59.7% (active) in [17]; -75.6% (active) in test [18]; -58.5% (active) in [19].
For the compound `Clc1ncn[nH]1`, the growth in [1] is 105%; in [2], 103%; in test [3], 112%; in [4] it was 102%; in test [5], 104%; in test [6], 78.6%. For the same compound, the growth in [7] is 99.8%; in [8] it was 95%; in test [9] it was 105%; in [10], 98.6%; in [11] it was 83.6%; in test [12] it was 102%. Also, the growth was 98.2% in test [13]; 101% in test [14]; 111% in [15]; 99.7% in test [16]; 102% in [17]; 103% in test [18]. Also, in [19], the growth was 99.4%.
For the compound `O=c1[nH]c(Cl)nc2c1cnn2-c1ccccc1`, the growth in test [1] was 43%; in test [2], 104%; in [3], 92.3%; in [4], 111%; in test [5], 93%; in test [6], 85.2%. Moreover, the growth in test [7] is 77.2%; in test [8], 106%; in test [9] it was 84.9%; in test [10], 94.7%; in test [20], 64.4%; in test [13], 100%. Also, the growth in test [14] was 76.6%; in test [15], 96.5%; in test [16], 67.6%; in test [17], 71.7%; in [18] it was 70.7%; in test [19] it was 103%.
For `O=C1/C(=C/c2ccc([N+](=O)[O-])s2)Oc2ccc(Br)cc21`, the growth is -5.87% (active) in test [1]; -59.7% (active) in test [2]; -64% (active) in test [3]; -59.9% (active) in [4]; -52.1% (active) in [5]; -31.3% (active) in test [6]. Moreover, the growth in [7] is -73.7% (active); in [8] it was -39.2% (active); in [9], -54.1% (active); in [10], -3.34% (active); in [11], -16.1% (active); in [12], -15.3% (active). Moreover, the growth in test [13] was -87.9% (active); in test [14] it was -62.3% (active); in test [15], -89.1% (active); in test [16] it was -83.4% (active); in test [17], -75.6% (active); in test [18], -66.4% (active). For the same compound, in [19], the growth is -62.2% (active).
For the compound `COc1ccc2c(c1)[nH]c(=O)c1c3cc(OC)c(OC)cc3cn21`, the growth in [1] was 0.148% (active); in test [2], 56.7%; in test [3], 26.4%; in test [4], 0.926% (active); in test [5] it was 9.67% (active); in test [6], 13.6%. For the same compound, the growth was 10.7% in test [7]; 82.6% in test [8]; 23.6% in test [9]; -6.44% (active) in test [10]; 72% in [11]; 31.3% in [12]. Further, the growth in [13] is -22.4% (active); in test [14], -90.8% (active); in test [15], -6.64% (active); in test [16], 48.9%; in [17], 9.3% (active); in test [18], 61.1%. In test [19], the growth is 6.58% (active).
For the compound `c1ccc(-c2nnc(Nc3nnc(-c4ccccc4)s3)s2)cc1`, the growth in [1] is 111%; in test [2], 101%; in test [3], 102%; in test [4], 105%; in test [5] it was 103%; in test [6] it was 102%. Further, the growth in test [7] is 101%; in test [8], 99.1%; in [9], 105%; in test [10], 102%; in [20], 106%; in test [12] it was 111%. For the same compound, the growth is 97.7% in test [14], 100% in test [15], 103% in test [16] and 112% in [18].
As for `Clc1nc(Cl)c2ncn(-c3ccccc3)c2n1`, the growth in test [1] is 36.2%; in [2], 48.4%; in [3], 63.1%; in test [4] it was 56.1%; in test [5], 68.8%; in [6], 106%. Moreover, the growth was 85.2% in test [7]; 67% in [8]; 35.6% in test [9]; 44.8% in [10]; 43.4% in test [20]; 103% in test [12]. Moreover, the growth is 42.7% in [13]; 95.7% in [14]; 78.6% in [15]; 69% in [16]; 0.438% (active) in test [17]; 91.1% in test [18]. Besides, in test [19], the growth is 17.8%.
Take `NCCCc1nnc(CCC(=O)c2nc3ccccc3[nH]2)o1`: the growth in test [1] was 98.5%; in test [2] it was 82.2%; in [3] it was 89.8%; in test [4], 116%; in test [5], 115%; in [6], 98.4%. In addition, the growth is 101% in [7]; 113% in test [8]; 109% in test [9]; 90% in test [10]; 90.8% in [11]; 102% in test [12]. The growth in test [13] is 102%; in test [15], 108%; in test [16] it was 90.2%; in [17], 90.9%; in test [18], 105%.
